# From PubChem BioAssay (EPA / NIEHS)
# Values joined by “and” are separate entries in the source; they are usually repeats but may differ in a detail not shown here. Equal values may be shown once. Inconclusive results are not listed. More than one record can exist for a structure, and the calls need not agree. Active and inactive are the calls of the source. Rule for the calls: active = hit-call score of the fitted dose curve at least 0.9, where 1 is the maximum; inconclusive = response in the unintended direction; inactive = score below 0.9.
# How the values were obtained:
# [1] = biological target: Cellular tumor antigen p53 (Homo sapiens) (UniProt P04637); experiment: TOX21_p53_BLA_p2_ratio: Tox21 HCT-116 p53 Agonism Beta-lactamase Assay, Ratio, Phase 2 (AID 2283592)
# Sequence of Cellular tumor antigen p53 (Homo sapiens) (P04637 whole entry, looked up): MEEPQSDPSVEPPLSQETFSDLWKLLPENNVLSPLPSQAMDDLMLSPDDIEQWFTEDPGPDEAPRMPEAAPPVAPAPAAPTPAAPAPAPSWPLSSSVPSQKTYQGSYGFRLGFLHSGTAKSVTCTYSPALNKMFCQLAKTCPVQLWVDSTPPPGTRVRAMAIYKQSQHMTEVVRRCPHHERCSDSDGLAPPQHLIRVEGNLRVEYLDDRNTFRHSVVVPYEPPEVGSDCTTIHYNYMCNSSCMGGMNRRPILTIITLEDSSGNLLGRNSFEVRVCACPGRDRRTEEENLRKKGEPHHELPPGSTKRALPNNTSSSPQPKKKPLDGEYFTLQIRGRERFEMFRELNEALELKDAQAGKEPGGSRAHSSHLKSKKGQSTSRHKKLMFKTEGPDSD
# Summary of the method: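 DMSO-normalized, positive-direction endpoint derived from the 460 nm/530 nm FRET ratio in HCT116 p53 beta-lactamase reporter cells exposed 16 h at 37C and loaded with CCF4-AM for 2 h.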
# [2] = biological target: Cellular tumor antigen p53 (Homo sapiens) (UniProt P04637); experiment: TOX21_p53_BLA_p3_ratio: Tox21 HCT-116 p53 Agonism Beta-lactamase Assay, Ratio, Phase 3 (AID 2283596)
# Summary of the method: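 Cells were seeded at 4000/well, rested 5 h at 37C, then dosed with DMSO compound solutions (217-fold dilution) for 16 h. CCF4-AM substrate was loaded for 2 h at room temperature, and the 460/530 nm emission ratio was fitted for gain of signal versus DMSO.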
# [3] = biological target: Cellular tumor antigen p53 (Homo sapiens) (UniProt P04637); experiment: TOX21_p53_BLA_p5_ratio: Tox21 HCT-116 p53 Agonism Beta-lactamase Assay, Ratio, Phase 5 (AID 2283599)
# Summary of the method: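 Beta-lactamase reporter ratio (blue 460 nm over green 530 nm, 405 nm excitation) after 2 h CCF4-AM loading, in HCT-116 cells exposed 16 h at 37 C to compounds pinned at 217-fold dilution. Increases relative to DMSO baseline scored.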
# [4] = biological target: Cellular tumor antigen p53 (Homo sapiens) (UniProt P04637); experiment: TOX21_p53_BLA_p4_ratio: Tox21 HCT-116 p53 Agonism Beta-lactamase Assay, Ratio, Phase 4 (AID 2283601)
# Summary of the method: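 Signal is the blue/green (460nm/530nm) ratio of cleaved versus uncleaved CCF4-AM substrate, read after 2 h substrate loading. Cells were HCT116 carrying the p53-responsive beta-lactamase reporter, dosed 16 h at 37C, 5% CO2; CellTiter-Glo measured in parallel.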
# [5] = TOX21_p53_BLA_p4_viability: Viability Assessment in the Tox21 HCT-116 p53 Agonism Beta-lactamase Assay, Phase 4 (AID 2283597);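 note: hits lower the luminescence signal meaning cytotoxicity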
# Summary of the method: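 In this multiplexed secondary endpoint, HCT116 cells (4000 per well, compound at 5 h, 16 h treatment) received CellTiter-Glo after the beta-lactamase read. Luminescence after 30 min RT reflects ATP, and falling signal marks cytotoxicity.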
# [6] = TOX21_p53_BLA_p5_viability: Viability Assessment in the Tox21 HCT-116 p53 Agonism Beta-lactamase Assay, Phase 5 (AID 2283600)
# Summary of the method: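 Here cell health was gauged by ATP levels in wells holding 4000 cells, each treated 16 h with DMSO-delivered compounds at 217-fold dilution; reduced luminescence marked toxicity.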
# [7] = TOX21_p53_BLA_p3_viability: Viability Assessment in the Tox21 HCT-116 p53 Agonism Beta-lactamase Assay, Phase 3 (AID 2283593);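 note: cells exposed to compound for 16 h before reading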
# Summary of the method: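 Cellular ATP was quantified by CellTiter-Glo luminescence, read after 30 min at room temperature. Beforehand, HCT116 cells (4000/well) received compound 5 h post-seeding, 217-fold diluted from DMSO, then incubated 16 h at 37C.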
# [8] = biological target: Thyroid hormone receptor alpha (Rattus norvegicus) + Thyroid hormone receptor beta (Rattus norvegicus) (UniProt P18113+P63059); experiment: TOX21_TR_LUC_GH3_Antagonist_Followup: Tox21 GH3 Thyroid Hormone Receptor Antagonism Luciferase Follow-Up Assay (AID 2283942)
# Summary of the method: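 Loss of T3-driven (1.0 nM final) reporter activity in GH3 cells was read by ONE-Glo luminescence after 24 h incubation at 37C; 15-point compound series spanned 92 uM to 5nM final, 1,500 cells/well.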
# THRB (gene 7068) = THRB (gene 7068) (UniProt P10828); experiment: TOX21_TRB_BLA_Antagonist_Followup_ratio: Tox21 Thyroid Hormone Receptor beta Antagonism Beta-lactamase (BLA) Follow-Up Assay, Ratio (AID 2283958)
# Sequence of THRB (gene 7068) (P10828 whole entry, looked up): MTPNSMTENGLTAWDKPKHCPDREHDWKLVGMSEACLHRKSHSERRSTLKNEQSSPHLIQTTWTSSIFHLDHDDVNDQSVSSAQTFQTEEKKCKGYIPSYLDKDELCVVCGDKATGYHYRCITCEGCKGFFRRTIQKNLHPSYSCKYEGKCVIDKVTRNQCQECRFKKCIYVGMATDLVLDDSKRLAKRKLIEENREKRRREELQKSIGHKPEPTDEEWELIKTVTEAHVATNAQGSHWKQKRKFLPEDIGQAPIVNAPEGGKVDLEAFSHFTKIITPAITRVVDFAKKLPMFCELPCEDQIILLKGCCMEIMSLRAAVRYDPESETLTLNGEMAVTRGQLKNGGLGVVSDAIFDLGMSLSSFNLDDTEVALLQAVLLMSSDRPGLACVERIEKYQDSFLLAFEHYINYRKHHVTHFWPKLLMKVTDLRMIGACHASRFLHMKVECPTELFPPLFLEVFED
# Summary of the method: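 Beta-lactamase reporter ratio (460/530 nm, CCF4-AM substrate, 2 h room temperature) was read in TRb-bla HEK293T cells after 18 h compound treatment (11 concentrations, triplicate) at 37C in 2% charcoal-stripped FBS medium. Loss of signal fitted against DMSO.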
# [9] = TOX21_TRB_BLA_Antagonist_Followup_viability: Viability Assessment in the Tox21 Thyroid Hormone Receptor beta Antagonism Beta-lactamase (BLA) Follow-Up Assay (AID 2283961)
# Summary of the method: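 In the same wells as the reporter read, cell health was gauged by CellTiter-Glo ATP luminescence, with signal loss indicating reduced viability. Cells had been exposed to test compounds for 18 h.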
# [10] = biological target: Retinoic acid receptor RXR-alpha (Homo sapiens) (UniProt P19793); experiment: TOX21_TR_RXR_BLA_Antagonist_Followup_ratio: Tox21 Thyroid Hormone Receptor beta Retinoid X Receptor alpha (RXRa) Antagonism Beta-lactamase (BLA) Follow-Up Assay, Ratio (AID 2283972)
# Sequence of Retinoic acid receptor RXR-alpha (Homo sapiens) (P19793 whole entry, looked up): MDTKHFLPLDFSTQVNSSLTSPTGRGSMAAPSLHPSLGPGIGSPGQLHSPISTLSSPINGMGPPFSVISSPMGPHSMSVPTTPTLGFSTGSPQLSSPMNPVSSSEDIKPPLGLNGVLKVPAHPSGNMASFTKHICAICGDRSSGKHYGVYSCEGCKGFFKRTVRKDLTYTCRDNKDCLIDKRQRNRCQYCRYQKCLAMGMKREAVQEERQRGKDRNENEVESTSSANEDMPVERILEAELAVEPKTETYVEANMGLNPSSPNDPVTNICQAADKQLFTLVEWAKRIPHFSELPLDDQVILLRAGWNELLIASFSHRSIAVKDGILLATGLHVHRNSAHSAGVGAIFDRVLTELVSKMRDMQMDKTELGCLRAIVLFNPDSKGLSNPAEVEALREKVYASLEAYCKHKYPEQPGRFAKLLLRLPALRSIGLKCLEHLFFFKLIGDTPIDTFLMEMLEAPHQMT
# Summary of the method: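 Compounds were tested in triplicate at 11 concentrations on RXRa-bla HEK293T cells for 16 h. Substrate cleavage ratio, normalized to DMSO, gave the endpoint.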
# [11] = TOX21_TR_RXR_BLA_Antagonist_Followup_viability: Viability Assessment in the Tox21 Thyroid Hormone Receptor beta Retinoid X Receptor alpha (RXRa) Antagonism Beta-lactamase (BLA) Follow-Up Assay (AID 2283979)
# Summary of the method: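 Follow-up compounds (11 concentrations, triplicate) were incubated 16 h at 37C/5% CO2 with HEK293T RXRa-bla cells seeded at 2,500/well in charcoal-stripped-serum medium. ATP content by CellTiter-Glo luminescence gave viability; curves fitted in both directions against DMSO.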
structure (smiles),measurement,setting,value
CN(C)CCN(Cc1cccs1)c1ccccn1,outcome,[1],inactive
same,outcome,[2],inactive
same,outcome,[3],inactive
same,outcome,[4],inactive
COc1ccccc1N1CCN(CCCNc2cc(=O)n(C)c(=O)n2C)CC1,outcome,[1],inactive
same,outcome,[2],inactive
same,outcome,[5],inactive
same,outcome,[6],inactive
same,outcome,[4],inactive
CN1[C@@H]2CCC[C@H]1CC(NC(=O)c1nn(C)c3ccccc13)C2 (some centres not stated),outcome,[1],inactive
same,outcome,[7],inactive
same,outcome,[5],inactive
same,outcome,[6],inactive
C[N+](C)(CCOc1ccccc1)Cc1cccs1,outcome,[7],inactive
same,outcome,[2],inactive
same,outcome,[5],inactive
same,outcome,[3],inactive
same,outcome,[6],inactive
same,outcome,[4],inactive
C[C@@H]1O[C@@H](OC[C@H]2O[C@@H](Oc3c(-c4ccc(O)c(O)c4)oc4cc(O)cc(O)c4c3=O)[C@H](O)[C@@H](O)[C@@H]2O)[C@H](O)[C@H](O)[C@H]1O,outcome,[1],inactive
same,outcome,[5],inactive
same,outcome,[3],inactive
same,outcome,[6],inactive
same,outcome,[4],inactive
CC(C)NCC(O)c1ccc2ccccc2c1 (configuration not stated),outcome,[7],inactive
same,outcome,[2],inactive
same,outcome,[5],inactive
same,outcome,[3],inactive
same,outcome,[4],inactive
CCn1cc(C(=O)O)c(=O)c2cc(F)c(N3CCNCC3)cc21,outcome,[1],inactive
same,outcome,[2],inactive
same,outcome,[5],inactive
same,outcome,[3],inactive
same,outcome,[4],inactive
O=C(O)c1ccncc1,outcome,[7],inactive
same,outcome,[2],inactive
same,outcome,[3],inactive
same,outcome,[6],inactive
same,outcome,[4],inactive
COc1ccc(NC(C)=O)cc1,outcome,[7],inactive
same,outcome,[5],inactive
same,outcome,[6],inactive
O=C(O)C(=O)Cc1c[nH]c2ccccc12,outcome,[1],inactive
same,outcome,[2],inactive
same,outcome,[3],inactive
same,outcome,[6],inactive
same,outcome,[4],inactive
C=CS(=O)(=O)O,outcome,[1],inactive
same,outcome,[5],inactive
same,outcome,[3],inactive
same,outcome,[6],inactive
same,outcome,[4],inactive
Nc1ccc2cc3ccc(N)cc3nc2c1,AC50,[1],968 nM (active) and 3.15 µM (active)
same,AC50,[2],2.62 µM (active) and 5.87 µM (active)
same,AC50,[3],2.96 µM (active) and 4.81 µM (active)
same,AC50,[4],1.64 µM (active) and 3.71 µM (active)
same,AC50,[8],13.1 µM (active)
same,AC50,THRB (gene 7068),32.4 µM (active) and 28.8 µM (active)
same,AC50,[9],19.5 µM (active)
same,outcome,[9],inactive
same,AC50,[10],17.5 µM (active) and 7.59 µM (active)
same,outcome,[11],inactive
Cc1[nH]c(=O)c(C#N)cc1-c1ccc2nccn2c1,outcome,[1],inactive
same,outcome,[5],inactive
same,outcome,[3],inactive
same,outcome,[4],inactive
O=C(NCCN1CCOCC1)c1ccc(Cl)cc1,outcome,[1],inactive
same,outcome,[2],inactive
same,outcome,[5],inactive
same,outcome,[3],inactive
same,outcome,[6],inactive
same,outcome,[4],inactive
O=C(Cl)c1cc(Cl)cc(Cl)c1,outcome,[7],inactive
same,outcome,[2],inactive
same,outcome,[5],inactive
same,outcome,[3],inactive
same,outcome,[6],inactive
